The nature of test [1]: Wnt pathway potentiators raising nuclear beta-catenin – imaging, WNT3A-conditioned medium, mouse C2C12, NPC library, primary screen (AID 1117326). Particulars: stronger effect = higher value.
The nature of test [2]: stimulators of insulin release from INS-1E, primary screen, cell-based, 5 mM glucose, NPC library (AID 1117329;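 active means compound raises insulin release from rat beta cells at 5 mM glucose, no numeric limit stated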). Particulars: rat INS-1E insulin secretion, at 10 µM, stronger effect = higher value.
The nature of test [3]: growth inhibition of GSK3B-pretreated HCT116 cells – cell-based, CellTiter-Glo, 0.2 to 20 µM (AID 1117336;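 active means compounds lowering colon cancer cell viability after pretreatment blocking the GSK3B kinase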). Particulars: HCT116 viability after GSK3B inhibitor, at 20 µM, stronger effect = higher value. On the technique in general: In ATP-based viability assays light output follows the ATP content of the culture.
A short description of test [4]: inhibition of endothelial tube formation, primary screen, imaging, VEGF stimulated, CD31 staining, tube area, NPC library (AID 1117340;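 active means compound that reduces growth-factor-driven endothelial tube area in a mixed cell culture, no cutoff stated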). Particulars: VEGF-stimulated ADSC/ECFC co-culture, at 10 µM, stronger effect = higher value.
Test [5] can be described thus: GLP1 release stimulators, primary, NCI-H716, NPC library (AID 1117341;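 active means compound raises GLP1 secretion from the human gut endocrine cells, with no numeric limit stated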). Particulars: NCI-H716 cells, at 10 µM, stronger effect = higher value.
The nature of test [6]: HCT116 colon cancer cell growth inhibition, primary screen, CellTiter-Glo luminescence, NPC library (AID 1117342;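 active means compounds that lower survival of HCT116 colon cancer cells in the luminescence readout, no numeric limit stated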). Particulars: at 20 µM (top of the series).
Test [7] can be described thus: reduced SW480 viability measured with CellTiter-Glo, NPC library, primary (AID 1117343;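 active means compounds that lower viability of the colon cancer cells in the luminescence readout, with no numeric limit stated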). Particulars: CellTiter-Glo luminescence; at 20 µM (top of the series) unless noted.
A short description of test [8]: NPC library primary testing for decreased DLD-1 cell viability via CellTiter-Glo (AID 1117346;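 active means compounds that lower survival of DLD-1 colon cancer cells in the luminescence readout, no cutoff given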). Particulars: DLD-1 viability, CellTiter-Glo luminescence; at 20 µM (top of the series).
Test [9] has as its target Mitogen-activated protein kinase 7 (Homo sapiens) (UniProt Q13164). Briefly: Gal4-ERK5 driven luciferase induction – cell-based, HTS, primary screen (AID 1508626;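 active means luciferase signal above three times the same-plate solvent-only control wells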;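 further: luciferase driven by Gal4-ERK5 fusion binding five Gal4 sites before minimal TATA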). The note with it: HeLa Gal4-ERK5 transactivation, 18 h, at 5 µM, stronger effect = higher value.
Test [10] deals with NAD(+) hydrolase SARM1 (Homo sapiens) (UniProt Q6SZW1). Briefly: blocking NAD cleavage by SARM1 SAM-TIR – cell lysate, NAD-Glo luminescence (AID 1508614;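 active means compound whose remaining NAD level is above about 45 nM, limit read from the data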). Particulars: SAM-TIR HEK293T lysate NADase, at 1 µM, stronger effect = higher value.
Sequence of NAD(+) hydrolase SARM1 (Homo sapiens) (Q6SZW1 whole entry, looked up): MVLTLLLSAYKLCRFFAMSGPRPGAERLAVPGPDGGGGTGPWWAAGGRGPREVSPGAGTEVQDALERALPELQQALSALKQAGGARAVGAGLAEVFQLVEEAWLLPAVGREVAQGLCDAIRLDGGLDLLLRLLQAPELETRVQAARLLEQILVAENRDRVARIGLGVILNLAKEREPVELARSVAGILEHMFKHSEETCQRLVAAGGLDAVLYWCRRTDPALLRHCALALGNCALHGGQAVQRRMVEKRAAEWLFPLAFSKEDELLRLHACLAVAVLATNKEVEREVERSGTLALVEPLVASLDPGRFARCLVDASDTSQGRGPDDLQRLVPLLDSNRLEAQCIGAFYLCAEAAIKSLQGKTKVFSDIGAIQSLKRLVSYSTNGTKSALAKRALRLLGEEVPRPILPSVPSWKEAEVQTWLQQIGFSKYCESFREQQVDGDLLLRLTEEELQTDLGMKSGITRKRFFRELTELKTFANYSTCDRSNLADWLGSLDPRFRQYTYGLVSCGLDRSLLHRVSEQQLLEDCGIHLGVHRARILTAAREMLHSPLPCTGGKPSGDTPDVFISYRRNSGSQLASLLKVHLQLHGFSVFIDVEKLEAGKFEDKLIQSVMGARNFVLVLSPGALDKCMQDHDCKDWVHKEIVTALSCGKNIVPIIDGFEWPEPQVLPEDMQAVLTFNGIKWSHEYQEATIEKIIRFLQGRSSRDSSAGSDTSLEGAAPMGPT

Active and inactive are the calls of the source. Unless noted, no stated cut-off is given here; in the data, active means nuclear beta-catenin stimulation mostly above about 4.2% (no sharp cut-off); inactive means mostly below about 10%.

Sequence of Mitogen-activated protein kinase 7 (Homo sapiens) (Q13164 whole entry, looked up, the tested form may be a part): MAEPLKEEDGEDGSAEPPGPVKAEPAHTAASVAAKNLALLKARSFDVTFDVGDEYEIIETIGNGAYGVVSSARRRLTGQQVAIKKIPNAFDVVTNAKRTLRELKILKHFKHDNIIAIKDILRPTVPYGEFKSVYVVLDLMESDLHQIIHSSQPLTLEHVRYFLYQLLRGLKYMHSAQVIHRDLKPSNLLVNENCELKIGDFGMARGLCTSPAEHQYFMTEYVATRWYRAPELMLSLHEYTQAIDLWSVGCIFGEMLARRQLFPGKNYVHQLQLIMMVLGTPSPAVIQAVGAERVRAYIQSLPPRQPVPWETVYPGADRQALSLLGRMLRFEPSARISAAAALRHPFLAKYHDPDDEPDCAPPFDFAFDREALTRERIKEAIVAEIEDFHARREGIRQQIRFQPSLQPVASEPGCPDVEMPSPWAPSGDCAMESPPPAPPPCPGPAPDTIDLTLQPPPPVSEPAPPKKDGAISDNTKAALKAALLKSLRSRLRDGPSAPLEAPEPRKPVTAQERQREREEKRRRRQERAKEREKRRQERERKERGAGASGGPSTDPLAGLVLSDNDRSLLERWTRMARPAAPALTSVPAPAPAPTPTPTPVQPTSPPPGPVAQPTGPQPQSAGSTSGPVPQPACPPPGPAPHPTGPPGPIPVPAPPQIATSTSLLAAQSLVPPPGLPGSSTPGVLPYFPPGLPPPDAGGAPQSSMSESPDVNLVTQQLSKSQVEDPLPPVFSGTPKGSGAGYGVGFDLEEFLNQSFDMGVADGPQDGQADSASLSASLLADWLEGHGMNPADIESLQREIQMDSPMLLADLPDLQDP

Regarding `CC(=O)Oc1ccc2c(c1)CC[C@@H]1[C@@H]2CC[C@]2(C)[C@@H](O)CC[C@@H]12`, the nuclear beta-catenin stimulation was 6.2% (inactive) in test [1] (at 10 µM) and 4.6% in [1] (stimulation, at 2 µM). Moreover, the insulin secretion stimulation in test [2] is 1.3% (inactive). Also, the viability decrease in [3] was 13.1% (inactive). In test [4], the tube area decrease was -71.2% (inactive). Also, in test [5], the GLP1 secretion stimulation is 1.6% (inactive). Also, the inhibition of viability in test [6] is 41.6% (inactive). The results for the viability decrease (inhibition) in [7] and in [8] were 72.9% (active) and 35.2% (inactive), respectively. The luciferase signal in test [9] is 36 AU (inactive).

For `O=[N+]([O-])c1cccc(S(=O)(=O)NCCNS(=O)(=O)c2cccc([N+](=O)[O-])c2)c1`, the nuclear beta-catenin stimulation in test [1] (at 10 µM) was 0.3% (inactive); in test [1] (stimulation, at 2 µM), 0.2%. In addition, the insulin secretion stimulation in test [2] was -0.55% (inactive). In addition, the viability decrease in test [3] was 38.9% (inactive). The GLP1 secretion stimulation in test [5] was 3.1% (inactive). Moreover, in [6], the inhibition of viability is 7.6% (inactive). The viability decrease (inhibition) was 6.5% (inactive) in test [7] and 14.5% (inactive) in [8].

With `O=C(O)C(S)C(S)C(=O)O` (stereo unspecified), the nuclear beta-catenin stimulation in [1] (at 10 µM) was 2.3% (inactive); in [1] (stimulation, at 2 µM) it was 0.8%. For the same molecule, in [2], the insulin secretion stimulation was 1.3% (inactive). For the same molecule, the viability decrease in test [3] is -17% (inactive). The tube area decrease in test [4] is 14% (inactive). The GLP1 secretion stimulation in test [5] is 6.2% (inactive). Moreover, the inhibition of viability in [6] was -11.3% (inactive). Further, the viability decrease (inhibition) is -31.1% (inactive) in [7] and -4.5% (inactive) in test [8]. Also, the luciferase signal in [9] was 96 AU (inactive).

Regarding `CN1CCN(c2cc3c(nn2)Oc2ccccc2N3C)CC1`, the nuclear beta-catenin stimulation was 0.9% (inactive) in [1] (at 10 µM) and 0.3% in test [1] (stimulation, at 2 µM). Besides, the insulin secretion stimulation in test [2] is -1.15% (inactive). Also, the GLP1 secretion stimulation in test [5] is 5.9% (inactive).

In the case of `CCCC(=O)O[C@]1(C(=O)CO)CC[C@H]2[C@@H]3CCC4=CC(=O)CC[C@]4(C)[C@H]3[C@@H](O)C[C@@]21C`, the nuclear beta-catenin stimulation in test [1] (at 10 µM) is 0.1% (inactive); in test [1] (stimulation, at 2 µM), 1.4%. In addition, the insulin secretion stimulation in test [2] was 1.4% (inactive). For the same molecule, the viability decrease in test [3] is -45.5% (inactive). For the same molecule, the tube area decrease in test [4] is 18.3% (inactive). Moreover, in test [5], the GLP1 secretion stimulation was 3.7% (inactive). For the same molecule, the inhibition of viability in test [6] is 24.2% (inactive). For the same molecule, the viability decrease (inhibition) in test [7] is 19.8% (inactive); in [8], 1% (inactive). In [10], the remaining NAD was 10 nM (inactive). In addition, in [9], the luciferase signal was 148 AU (inactive).

`C[C@H](O)CN(C)C`: the nuclear beta-catenin stimulation in [1] (at 10 µM) was -0.1% (inactive); in test [1] (stimulation, at 2 µM), 1.5%. Besides, the insulin secretion stimulation in [2] is 0.35% (inactive). Besides, in test [5], the GLP1 secretion stimulation was -2.5% (inactive).

In the case of `N[C@H]1C(O)O[C@H](CO)[C@@H](O)[C@@H]1O` (stereo partly specified), the nuclear beta-catenin stimulation in test [1] (at 10 µM) is -1% (inactive); in test [1] (stimulation, at 2 µM), 1.7%. Besides, the insulin secretion stimulation in [2] was 1.4% (inactive). Moreover, in [3], the viability decrease was 7.5% (inactive). For the same molecule, the tube area decrease in test [4] is -12.1% (inactive). The GLP1 secretion stimulation in test [5] is -0.8% (inactive). Moreover, the inhibition of viability in test [6] is -4.93% (inactive). In addition, the viability decrease (inhibition) in test [7] was -42% (inactive); in test [8] it was -2.3% (inactive). In test [9], the luciferase signal is 84 AU (inactive).

For the molecule `C=CCCCCCCCCC(=O)OC`, the nuclear beta-catenin stimulation in [1] (at 10 µM) was 2.7% (inactive); in test [1] (stimulation, at 2 µM), 2%. The insulin secretion stimulation in [2] is 2.85% (inactive). Moreover, the GLP1 secretion stimulation in [5] was 1.2% (inactive).

(Values after PubChem BioAssay.)
